This is a sample that favours compounds with a hit; in the whole collection about 10% have one here.
Pf growth 96h: Primary qHTS for delayed death inhibitors of the malarial parasite plastid, 96 hour incubation | P. falciparum luciferase reporter growth, 96 h | Potency, µM (top dose mostly 28.7 µM), for inactives: top-dose activity change, negative = inhibition, most hits filed as inhibitors | 6.9% of 320,000 active; active means well fitted inhibition curve with a large enough effect; inconclusive means small, poorly fitted or top-dose-only effect, or another doubt; inactive means no such curve, though single readings can be large or run the other way; further: on the % scale 0 is the no-effect control and ±100 the full control effect
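Two-generation exposure (96 h) targets delayed-death phenotype. Reporter parasites carrying integrated firefly luciferase, in red cells at 2% hematocrit and 0.05% parasitemia final, kept at 37 C, 5% CO2; luminescence loss indicates inhibition.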
NS1 inh: qHTS Assay for Inhibitors of Influenza NS1 Protein Function | Potency, µM (series often up to 46.1 µM), for the others: top-dose activity, positive = more growth | 0.4% of 270,000 active | AID 2326, 2010; further: actives are rising curves; nearly all actives have a fitted effect of over 50% in size
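Recovery from NS1-induced slow growth read by OD600 in budding yeast switched to galactose assay medium (pH 6.0, -URA) at 1:100 dilution. Compound 23 nl per well; the matching strain lacking NS1 serves as control.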
SARS PLP yeast: qHTS of Yeast-based Assay for SARS-CoV PLP; AID 485353, 2010; S. cerevisiae expressing SARS-CoV PLpro, growth rescue; 0.19% of 330,000 active; Potency, µM (doses to about 32.9 µM), for the others: at the top dose activity, positive = growth rescue, actives largely listed as activators; further: 0% is about no effect; nearly all actives have a fitted effect of over 55% in size
Pf growth 48h: Primary qHTS for delayed death inhibitors of the malarial parasite plastid, 48 hour incubation. 5.9% of 310,000 active. Potency, µM (series often up to 28.7 µM), without a hit: at the top dose activity change, negative = inhibition, most hits filed as inhibitors. P. falciparum luciferase growth in erythrocytes, 48 h; active means well fitted inhibition curve with a large enough effect; inconclusive means small, poorly fitted or top-dose-only effect, or another doubt; inactive means no such curve, though single readings can be large or run the other way; further: on the % scale 0 is the no-effect control and ±100 the full control effect
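Growth was read as firefly luciferase luminescence after a 48 h, 37 C, 5% CO2 exposure of compounds to reporter-bearing P. falciparum cultures (0.1% parasitemia, 2% hematocrit final) in Albumax-supplemented RPMI 1640.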
An asterisk follows results filed as active; ? = inconclusive; . = not tested or not shown; [ ] = remark or other dose. Unless noted, the call rests on the fitted dose curve. Potency means the concentration at half of the fitted maximal effect.

SMILES | Pf growth 96h | NS1 inh | SARS PLP yeast | Pf growth 48h
CN(C)S(=O)(=O)c1cccc(NC(=O)c2ccc(N3CCOCC3)c([N+](=O)[O-])c2)c1 | ? | -23% | 9% | -8%
CCOC(=O)c1ccc(NC(=O)CCc2nc(-c3ccccc3Cl)no2)cc1 | -1%[5.75 µM] | -86% | 5% | -11%
COc1ccccc1CNC(=O)COC(=O)CSc1ccc(C)c(C)c1 | 15% | . | 1% | ?
CCCn1c(N2CCN(CC(=O)c3c(C)n(C)c4ccc(OC)cc34)CC2)nc2c1c(=O)[nH]c(=O)n2C | 2.1µM* | -11% | -6% | ?
CCc1nc2cccnc2n1-c1ccc(CC(=O)NC(C)CC)cc1 (configuration not stated) | ? | 4% | 1% | -17%
CC(=O)Nc1ccc(NC(=O)CSc2ccc3nnc(-c4ccccn4)n3n2)cc1 | 0% | 4% | 0% | 2%
CC(=O)NC(c1cccs1)c1cc([N+](=O)[O-])c2cccnc2c1O (configuration not stated) | ? | -18% | ? | ?
Cc1cccc(Cc2nnc(CCC(=O)N(C)CCc3ccccc3)o2)c1 | 12µM* | -16% | -2% | -28%
O=C(NCc1cccs1)C1CCC(=O)N(Cc2cccc(C(F)(F)F)c2)C1 (configuration not stated) | ? | 0% | 4% | ?
O=C(NCCN1CCOCC1)c1ccccc1N1C(=O)[C@@H]2Cc3c([nH]c4ccccc34)C(c3ccccc3)N2C1=O (some centres not stated) | ? | -19% | 6% | ?
CC(CCc1ccccc1)NC(=O)c1ccc(NC(=O)c2cccc(Br)c2)cc1 (configuration not stated) | 9.3µM* | -1% | -10% | 15µM*
O=C(Nc1ccccc1NC(=O)c1ccco1)c1ccco1 | . | ? | 7% | 0%
Cc1cc(C)c2c(NC(=S)NC(=O)c3ccccc3)nn(C)c2n1 | -3% | . | 15% | ?
Cc1ccc(N(C(=O)c2csnn2)C(C(=O)NC2CCCC2)c2ccccn2)cc1 (configuration not stated) | -5% | 7% | 0% | 9%
C#CCOCCOCCOCCNc1nc(N2CCN(C(=O)[C@H](CCCCN)n3cc(CN)nn3)CC2)nc(N2CCN(C(=O)[C@H](CCC(=O)O)n3cc(CN)nn3)CC2)n1 | . | . | 1% | .
CC(C)CC(=O)C[C@H](O)C(Cl)(Cl)Cl | . | -12% | . | .
CCOc1cccc(-c2c(C(=O)N/N=C/c3ccc(Br)cc3)nnn2-c2nonc2N)c1 | 2.6µM* | 2% | -3% | ?
CCN(C(=O)COC(=O)C1CC1C)c1c(N)n(Cc2ccccc2)c(=O)[nH]c1=O (configuration not stated) | 6% | . | -2% | -20%
CCOc1ccccc1CNC(=O)C1CCCN(c2nn3c(=O)cc(C)nc3s2)C1 (configuration not stated) | 15µM* | 8% | 0% | ?
O=C(O)COc1ccccc1/C=N/NC(=O)c1ccc(F)cc1 | 16% | . | -6% | 23%
COc1ccc(C2=CC(c3ccco3)n3ncnc3N2)cc1 (configuration not stated) | ? | 2% | -11% | -7%
COc1ccc(N2CCN(C(=O)C(Cc3ccccc3)n3cccc3)CC2)cc1 (configuration not stated) | -3% | -2% | -10% | .
CC(C)Cc1nc(N2CCC(C(N)=O)CC2)c2nnn(Cc3ccccc3)c2n1 | 10µM* | 1% | 6% | 15µM*
CCN1CCN(C(=O)c2ccc(OC3CCN(CCc4ccccc4)CC3)cc2)[C@@H](C)C1=O | 3.7µM* | 4% | -2% | ?
COc1ccc(OC)c(CCNC(=O)C(C)n2nc(C)c3c(C)n(-c4ccc(C)cc4)nc3c2=O)c1 (configuration not stated) | ? | 0% | 0% | ?
SMILES | Pf growth 96h | NS1 inh | SARS PLP yeast | Pf growth 48h
CSCC[C@H](NC(=O)[C@@H]1Cc2c([nH]c3ccccc23)C2c3ccccc3C(=O)N21)C(=O)NCC1CCCO1 (some centres not stated) | 9.3µM* | -1% | 2% | ?
Cc1cc(C)cc(NC(=O)CCNS(=O)(=O)c2cc(Br)cnc2N)c1 | ? | 14% | -4% | 3%
CCCNC(=O)c1c(N)n(-c2ccc3c(c2)OCO3)c2nc3ccccc3nc12 | 4.1µM* | 0% | -14% | 8.3µM*
COc1ccc(NC(=O)C(Sc2nnc(-c3ccncc3)n2-c2ccccc2C)c2ccccc2)cc1Cl (configuration not stated) | ? | 28% | -9% | 8.3µM*
Cc1ccc(C(=O)N(C)Cc2ccc(N3CCOCC3)cc2)cc1S(=O)(=O)NCc1ccccc1 | ? | . | -2% | 10µM*
O=[N+]([O-])c1cc(C(F)(F)F)cc([N+](=O)[O-])c1NCCNC(=S)Nc1ccc(Cl)c(Cl)c1 | ? | -38% | -6% | 9.3µM*
CCCCOc1cccc(C(=O)NC(=S)Nc2cccc(NC(=O)c3ccccc3Cl)c2)c1 | 16% | 10% | 12% | -11%
Cc1cc(NC(=O)c2c(F)cccc2Cl)n(-c2nc3ccccc3[nH]2)n1 | . | -11% | -7% | 10µM*
COc1ccc(Cl)cc1NC(=O)c1cccc(-n2cnnn2)c1 | 17% | . | 0% | 10%
COc1cc(OC)cc(C(=O)N2CCC(n3c(C)nc4cc(F)ccc43)CC2)c1 | 13µM* | -17% | 4% | .
Cc1ccc(S(=O)(=O)N2CCN(C(=O)/C=C/c3ccco3)CC2)cc1 | 1.9µM* | 20% | 2% | 6.6µM*
OC(CNCC1(N2CCCCC2)CCCCC1)COc1ccc(Cl)cc1Cl (configuration not stated) | ? | . | 0% | 3.3µM*
COCCN(C(=O)c1snc(C(N)=O)c1N)C(C(=O)NC1CCCC1)c1cc(OC)c(OC)c(OC)c1 (configuration not stated) | ? | -8% | 2% | -6%
C(=Nc1cnc2ccccc2c1)c1ccc2ccccc2n1 | . | -4% | . | .
COc1ccc(S(=O)(=O)N2CCC(Cc3ccccc3)CC2)cc1NC(C)=O | 4.7µM* | 9% | 0% | 34%
N#CC(Cc1ccc(O)c(O)c1)C(=O)N1CCc2ccccc21 (configuration not stated) | . | 3% | . | .
COc1cccc(C(=O)NNS(=O)(=O)c2ccc(C)cc2)c1 | ? | 7% | -2% | ?
Cc1c(C#N)c(NC(=O)CCl)n(Cc2cccs2)c1C | 3.3µM* | . | -1% | 10µM*
CC(OC(=O)C1CC1)C(=O)Nc1ccc([N+](=O)[O-])cc1Cl (configuration not stated) | 89% | -1% | -4% | ?
Cc1nc2ncnn2c(N2CCC(C(=O)NC3CCCC3)CC2)c1Cc1ccccc1 | 45% | -1% | 3% | 15µM*
O=C(C1COc2ccccc2O1)N1CCN(Cc2ccccc2)CC1 (configuration not stated) | 8.3µM* | -4% | 5% | 30%
O=C(Cc1ccccc1)NC(C(=O)O)C(O)c1ccc([N+](=O)[O-])cc1 (configuration not stated) | 10µM* | 2% | -1% | 23%
O=C(CCn1cccn1)Nc1ccc2c(c1)OCO2 | 0% | -2% | 5% | -3%
CN(CC(=O)N1CCCCC1)S(=O)(=O)c1cccc2nsnc12 | ? | -5% | 0% | ?
CC1=NN(c2ccccc2)C(=O)/C1=C/C=C/c1ccc(N(C)C)cc1 | ? | . | -1% | ?
Cn1c(=O)[nH]c2nnc(-c3ccc(Cl)c(Cl)c3)nc2c1=O | 1.7µM* | -57% | 1% | ?
O=C(COc1ccc(Cl)cc1Cl)NCCCn1ccnc1 | . | 12% | 2% | 6.6µM*
C/C(=N\Nc1nc(C)cc(C)n1)c1ccc(N2CCOCC2)cc1 | ? | . | -1% | ?
N=c1c(C(=O)NC2CCCCC2)cc2c(=O)n3ccccc3nc2n1Cc1ccccc1 | 5.9µM* | 3% | -6% | ?
